# Laboratory results reported in PubChem BioAssay (NCI).
# The panel holds about 79,000 compounds, 15% with a hit somewhere; the sample as a whole holds those more often. Active and inactive are the calls of the source. Cut-off read from the data, not from the text of the source: active = growth inhibition above about 70%; inactive = the rest.
# Assay: NCI Yeast Anticancer Drug Screen. Data for the rad50 strain (AID 155);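 note: 0% = growth of vehicle-only cultures of the same strain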
# Conditions: S. cerevisiae rad50 strain growth inhibition; at 50.0 µM; stronger effect = higher value
# In short: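 Readout: growth inhibition relative to vehicle-treated cultures. Compound exposure was carried out in a genetically defined yeast strain deficient in DNA damage repair.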
row,Compound,growth inhibition
1,CC(=O)NNc1nc(C)c(C(=O)NNC(=O)C(=O)Nc2c(C)cccc2C(C)C)s1,43.1% (inactive)
2,COc1cc(C2CC(=O)c3ccccc3O2)ccc1O (stereo not drawn),89% (active)
3,CCC1CCC2C3CC=C4CC(OC(C)=O)C(N)CC4(C)C3CCC12C (stereo not drawn),93% (active)
4,COc1ccccc1C1c2cc3c(cc2OC(N2CCOCC2)C1C)OCO3 (stereo not drawn),37.2% (inactive)
5,O=C1C=C/C(=C(/c2ccc(O)c(O)c2)c2ccccc2S(=O)(=O)O)C=C1O,11.8% (inactive)
6,N#CSC#Cc1ccc(C#CSC#N)cc1,30.6% (inactive)
7,Cc1c2ccccc2c(CCl)c2ccc3ccccc3c12,97.7% (active)
8,Oc1ccc(C(=C(Br)c2ccccc2)c2ccc(O)cc2)cc1,87.7% (active)
9,Clc1ccc(/C=N/Nc2c3ccccc3nc3ccccc23)c(Cl)c1,86.4% (active)
10,CCCC#CCCOC(=O)c1cc([N+](=O)[O-])cc([N+](=O)[O-])c1,99.2% (active)
11,CCOc1ccc2c(c1)n([O-])c1ccccc1[n+]2=O,56% (inactive)
12,COc1ccc(/C(Cl)=C(\c2ccc(OCCN(C)C)cc2)c2ccc(OC(=O)C(C)(C)C)cc2)cc1,91.8% (active)
13,CCCCCCCCCCCCCCCCSC(=NC)NC,99.4% (active)
14,N#Cc1ccc(Oc2nc3ccccc3nc2-c2ccccc2)cc1,38.2% (inactive)
15,Cc1ccc2c(c1)nc1n2C(N)=Nc2ccccc2S1,65.5% (inactive)
16,COc1cc(NCc2ccc3nc(-c4ccccc4)c(N)nc3c2)cc(OC)c1OC,-8.3% (inactive)
17,O=C(OCCC1CCCCC1)c1cc([N+](=O)[O-])cc([N+](=O)[O-])c1,83.1% (active)
18,O=C1c2ccc3ccccc3c2CCC1[n+]1ccc2ccccc2c1 (stereo not drawn),53.4% (inactive)
19,Cc1cc(NC(=S)SCc2ccc(Cl)cc2)c([N+](=O)[O-])cc1C,96% (active)
20,N#CC(O)C(Br)(Br)Br (stereo not drawn),82.7% (active)

row,Compound,growth inhibition
1,C[CH2][Ge]([CH2]C)[CH2]C.C[CH2][Ge]([Cl])[CH2]C.C[CH2][Ge][CH2]C,98% (active)
2,COC1C(=[N+]=[N-])C(=O)NC(=O)N1C1OC(COC(c2ccccc2)(c2ccccc2)c2ccccc2)C(O)C1O (stereo not drawn),69.5% (inactive)
3,CC(=O)Oc1ccc(C)c(C(C)C(Cl)(Cl)Cl)c1 (stereo not drawn),65% (inactive)
4,OC(c1ccccc1)c1cccc(Br)c1 (stereo not drawn),76.5% (active)
5,CC/C(=C1\C=CC(=O)S1)C(CC)c1ccc(OC(C)=O)cc1 (stereo not drawn),99.2% (active)
6,COc1ccc(/C=C2/C(=O)NC3SC=C(c4cccc([N+](=O)[O-])c4)N23)cc1 (stereo not drawn),33% (inactive)
7,O=C1O/C(=C2\OC(=O)c3ccccc32)c2ccccc21,-13.4% (inactive)
8,Clc1ncccc1-n1cccc1/C=N\N=C/c1cccn1-c1cccnc1Cl,7.25% (inactive)
9,Clc1nc2cc3nc(Cl)c(Cl)nc3cc2nc1Cl,21.2% (inactive)
10,CC(=O)c1c2c(cc3c1CC1(Cc4cc5c(cc4C1)C(=O)CCC5)C3)CCCC2 (stereo not drawn),-15.8% (inactive)
11,CCCCOS(=O)(=O)c1ccc(C)cc1,9.1% (inactive)
12,C[N+]1(c2ccccc2)C=C(c2ccccc2)SC1=S (stereo not drawn),67.8% (inactive)
13,COc1ccc(/C=N/N=c2\[nH][nH]/c(=N\N=C\c3ccc(OC)c4ccccc34)c3ccccc23)c2ccccc12,57.6% (inactive)
14,CCCCCCCCCCCCCCCCN,99% (active)
15,CCCCCCCCCCCC[S+](C)C,44.9% (inactive)
16,CP(=O)(c1ccccc1)c1ccccc1,12.3% (inactive)
17,CCCCCCCCCCCC(=O)OC/C=C/COC(=O)c1ccccc1,36% (inactive)
18,O=C(O)CCC(O)=C1S(=O)(=O)OCCOS1(=O)=O,36% (inactive)
19,CCOC(=O)C1SC(=Nc2cccc(Cl)c2C)N=C1C (stereo not drawn),85.3% (active)

# Assay: NCI Yeast Anticancer Drug Screen. Data for the mec2-1 strain (AID 157)
# Conditions: S. cerevisiae mec2-1 strain, at 5.0 µM (retest, dose inferred, filed as 0.5), stronger effect = higher value
# In short: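 Readout is yeast growth inhibition, normalised to vehicle-treated controls, in the mec2-1 strain exposed to compound.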
row,Compound,growth inhibition
1,CC(=O)NNc1nc(C)c(C(=O)NNC(=O)C(=O)Nc2c(C)cccc2C(C)C)s1,1% (inactive)
2,COc1cc(C2CC(=O)c3ccccc3O2)ccc1O (stereo not drawn),10% (inactive)
3,CCC1CCC2C3CC=C4CC(OC(C)=O)C(N)CC4(C)C3CCC12C (stereo not drawn),9% (inactive)
4,COc1ccccc1C1c2cc3c(cc2OC(N2CCOCC2)C1C)OCO3 (stereo not drawn),9% (inactive)
5,O=C1C=C/C(=C(/c2ccc(O)c(O)c2)c2ccccc2S(=O)(=O)O)C=C1O,2% (inactive)
6,N#CSC#Cc1ccc(C#CSC#N)cc1,100% (active)
7,Cc1c2ccccc2c(CCl)c2ccc3ccccc3c12,100% (active)
8,Oc1ccc(C(=C(Br)c2ccccc2)c2ccc(O)cc2)cc1,99% (active)
9,Clc1ccc(/C=N/Nc2c3ccccc3nc3ccccc23)c(Cl)c1,-11% (inactive)
10,CCCC#CCCOC(=O)c1cc([N+](=O)[O-])cc([N+](=O)[O-])c1,5% (inactive)
11,CCOc1ccc2c(c1)n([O-])c1ccccc1[n+]2=O,12% (inactive)
12,COc1ccc(/C(Cl)=C(\c2ccc(OCCN(C)C)cc2)c2ccc(OC(=O)C(C)(C)C)cc2)cc1,17% (inactive)
13,CCCCCCCCCCCCCCCCSC(=NC)NC,98% (active)
14,N#Cc1ccc(Oc2nc3ccccc3nc2-c2ccccc2)cc1,-4% (inactive)
15,Cc1ccc2c(c1)nc1n2C(N)=Nc2ccccc2S1,-14% (inactive)
16,COc1cc(NCc2ccc3nc(-c4ccccc4)c(N)nc3c2)cc(OC)c1OC,-1% (inactive)
17,O=C(OCCC1CCCCC1)c1cc([N+](=O)[O-])cc([N+](=O)[O-])c1,13% (inactive)
18,O=C1c2ccc3ccccc3c2CCC1[n+]1ccc2ccccc2c1 (stereo not drawn),11% (inactive)
19,Cc1cc(NC(=S)SCc2ccc(Cl)cc2)c([N+](=O)[O-])cc1C,45% (inactive)
20,N#CC(O)C(Br)(Br)Br (stereo not drawn),-3% (inactive)

row,Compound,growth inhibition
1,C[CH2][Ge]([CH2]C)[CH2]C.C[CH2][Ge]([Cl])[CH2]C.C[CH2][Ge][CH2]C,15% (inactive)
2,COC1C(=[N+]=[N-])C(=O)NC(=O)N1C1OC(COC(c2ccccc2)(c2ccccc2)c2ccccc2)C(O)C1O (stereo not drawn),10% (inactive)
3,CC(=O)Oc1ccc(C)c(C(C)C(Cl)(Cl)Cl)c1 (stereo not drawn),-5% (inactive)
4,OC(c1ccccc1)c1cccc(Br)c1 (stereo not drawn),-11% (inactive)
5,CC/C(=C1\C=CC(=O)S1)C(CC)c1ccc(OC(C)=O)cc1 (stereo not drawn),-11% (inactive)
6,COc1ccc(/C=C2/C(=O)NC3SC=C(c4cccc([N+](=O)[O-])c4)N23)cc1 (stereo not drawn),0% (inactive)
7,O=C1O/C(=C2\OC(=O)c3ccccc32)c2ccccc21,0% (inactive)
8,Clc1ncccc1-n1cccc1/C=N\N=C/c1cccn1-c1cccnc1Cl,5% (inactive)
9,Clc1nc2cc3nc(Cl)c(Cl)nc3cc2nc1Cl,24% (inactive)
10,CC(=O)c1c2c(cc3c1CC1(Cc4cc5c(cc4C1)C(=O)CCC5)C3)CCCC2 (stereo not drawn),23% (inactive)
11,CCCCOS(=O)(=O)c1ccc(C)cc1,-4% (inactive)
12,C[N+]1(c2ccccc2)C=C(c2ccccc2)SC1=S (stereo not drawn),25% (inactive)
13,COc1ccc(/C=N/N=c2\[nH][nH]/c(=N\N=C\c3ccc(OC)c4ccccc34)c3ccccc23)c2ccccc12,0% (inactive)
14,CCCCCCCCCCCCCCCCN,20% (inactive)
15,CCCCCCCCCCCC[S+](C)C,23% (inactive)
16,CP(=O)(c1ccccc1)c1ccccc1,-1% (inactive)
17,CCCCCCCCCCCC(=O)OC/C=C/COC(=O)c1ccccc1,-3% (inactive)
18,O=C(O)CCC(O)=C1S(=O)(=O)OCCOS1(=O)=O,-8% (inactive)
19,CCOC(=O)C1SC(=Nc2cccc(Cl)c2C)N=C1C (stereo not drawn),24% (inactive)
